This assay concerns Ditylenchus dipsaci. In words: proportion of mobile D. dipsaci (mixed stage) relative to DMSO control (fraction of DMSO control); higher = more viable, less nematicidal, active = 0.86 or less; extreme values may be limits of the assay. The note with it: 60 µM; 5 days; temperature: 20 °C. In outline: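 Ditylenchus dipsaci nematodes were cultured on pea plants in Gamborg B-5 agar, then extracted into water through a filter funnel, and roughly 20 worms in distilled water were placed in each well of a 96-well plate. Compound was pinned in to a final concentration of 60 µM (0.6% v/v DMSO), and the sealed plates were shaken at 200 rpm for 5 days at 20 °C. Mobile worms were counted under the microscope after 2 µL of 1 M NaOH was added. Mobility is given relative to DMSO controls as the mean of two biological replicates.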
Consider `Clc1cccc(-c2nc(-c3cccnc3)no2)c1`, for which the “proportion of mobile D. dipsaci” value was 1 (inactive).

Turning to `Cc1cc(OCc2nc(-c3cccnc3)no2)ccc1Cl`, the “proportion of mobile D. dipsaci” value is 1 (inactive).

Take `Clc1ccc(OCc2nc(-c3ccccc3)no2)c(Cl)c1`: the “proportion of mobile D. dipsaci” value was 1 (inactive). In the case of `c1ccc(-c2nnc(SCc3cccnc3)o2)cc1`, the “proportion of mobile D. dipsaci” value was 0.75 (active). Turning to `COc1ccccc1-c1nnc(SCC(=O)OCc2ccccc2)o1`, the “proportion of mobile D. dipsaci” value is 1 (inactive). The result for `COc1ccc(-c2noc(COc3ccccc3)n2)cc1` reads 1 (inactive). Consider `COc1ccc(-c2noc(COc3ccc(C)c(C)c3)n2)cc1`, for which the “proportion of mobile D. dipsaci” value was 1 (inactive). `COC(=O)c1ccc(CSc2nnc(-c3ccncc3)o2)cc1`: the “proportion of mobile D. dipsaci” value was 1 (inactive).

Turning to `Cc1ccc(-c2nc(C3CCCCC3)no2)cc1`, the “proportion of mobile D. dipsaci” value is 1 (inactive). Regarding `O=C(CSc1nnc(-c2ccccc2)o1)Nc1ccccc1F`, the “proportion of mobile D. dipsaci” value was 1 (inactive). The figure for `Clc1ccc(-c2nc(-c3ccc4c(c3)OCO4)no2)cc1` is 1 (inactive).

`CCOc1ccccc1-c1nc(-c2ccc(NC(=O)CCc3ccc(OC)cc3)cc2)no1`: the “proportion of mobile D. dipsaci” value is 1 (inactive). For `c1ccc(COc2cccc(-c3nc(-c4ccncc4)no3)c2)cc1`, the “proportion of mobile D. dipsaci” value was 1 (inactive). The figure for `Clc1cccc(-c2nc(-c3ccccc3Cl)no2)c1` is 1 (inactive); for `O=C(CSc1nnc(-c2ccccc2)o1)NC1CCCCC1` it is 1 (inactive); for `c1ccc2c(OCc3nc(-c4ccncc4)no3)cccc2c1` it is 1 (inactive). Consider `Clc1ccc(-c2noc(-c3cccnc3)n2)cc1`, for which the “proportion of mobile D. dipsaci” value was 1 (inactive).

`c1cncc(-c2noc(COc3cccc4ccccc34)n2)c1`: the “proportion of mobile D. dipsaci” value is 1 (inactive). The figure for `COc1ccc(-c2nnc(SCC(=O)Nc3cccc(Cl)c3Cl)o2)cc1` is 1 (inactive); for `COc1ccc(OC(C)c2nc(-c3ccccn3)no2)cc1` (stereo not drawn) it is 1 (inactive); for `O=C(CSc1nnc(-c2ccc(Cl)cc2)o1)Nc1ccccc1C(F)(F)F` it is 1 (inactive). With `COc1ccc(-c2nnc(SCC(=O)OCc3ccccc3)o2)cc1`, the “proportion of mobile D. dipsaci” value was 1 (inactive). As for `Cn1c(SCc2cccc(F)c2)nnc1-c1ccco1`, the “proportion of mobile D. dipsaci” value was 1 (inactive).

For the compound `O=C(CSc1nnc(-c2ccc(Br)cc2)o1)Nc1cccc2ccccc12`, the “proportion of mobile D. dipsaci” value is 1 (inactive). As for `Clc1ccccc1OCc1nc(-c2ccc(Br)cc2)no1`, the “proportion of mobile D. dipsaci” value was 1 (inactive). Take `Cc1ccccc1-c1nnc(SCc2ccccc2)o1`: the “proportion of mobile D. dipsaci” value was 1 (inactive).

Turning to `Cc1cc(Cl)ccc1NC(=O)CSc1nnc(-c2ccncc2)o1`, the “proportion of mobile D. dipsaci” value is 1 (inactive). The figure for `COc1cccc(OCc2nc(-c3cccc(Br)c3)no2)c1` is 1 (inactive); for `Brc1ccc(-c2nc(-c3ccncc3)no2)cc1` it is 1 (inactive).

`CC(=O)Nc1ccc(-c2nc(-c3ccccc3)no2)cc1`: the “proportion of mobile D. dipsaci” value was 1 (inactive). Turning to `COc1cccc(-c2noc(COc3ccccc3C)n2)c1`, the “proportion of mobile D. dipsaci” value is 1 (inactive). As to `Cc1ccc(OCc2nc(-c3ccc4c(c3)OCO4)no2)cc1C`, the “proportion of mobile D. dipsaci” value is 1 (inactive). The figure for `O=C(CSc1nnc(-c2cccc3ccccc23)o1)c1ccc(F)cc1` is 1 (inactive); for `CCc1ccc(OCc2nc(-c3ccc(Cl)cc3)no2)cc1` it is 1 (inactive); for `Clc1ccc(OCc2nc(-c3ccccc3)no2)cc1` it is 1 (inactive). Take `COc1ccc(-c2noc(COc3ccc4c(c3)CCCC4)n2)cc1`: the “proportion of mobile D. dipsaci” value is 1 (inactive). The result for `Cc1ccc(SCc2nc(-c3ccccc3)no2)cc1` reads 1 (inactive); that for `CCN(CC)C(=O)CSc1nnc(-c2ccc(Cl)cc2Cl)o1`, 1 (inactive).

The values are drawn from the supplement of paper PMC11219838.
